The values that follow come from PubChem BioAssay (NCI).

Some test systems named below: NCI-H23 lung; NCI-H322M lung; HOP-62 NSCLC; NCI-H460 lung; HOP-92 NSCLC; NCI-H522 lung; A549/ATCC NSCLC; 786-0 renal; COLO 205 colon; DU-145 prostate; K-562 leukemia; MALME-3M melanoma; MDA-MB-231 breast; SF-268 CNS; SF-295 CNS; SF-539 CNS; UACC-257 melanoma; M14 melanoma; HCT-15 colon; RXF 393 renal.
Test in all cases: NCI-60 one-dose screen, 48 h (100 = growth as untreated, 0 = no growth, -100 = all killed)
Common to all, as to settings: 10 µM unless noted

This is part of a sample that, as a whole, favours compounds with a hit. Of some 83,000 tested, about 20% had one in any assay.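 Cell lines were cultured in 96-well plates, exposed to a single compound concentration, and assessed for percent growth 48 hours later.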 A number with no mark means an inactive call. The source made the active and inactive calls. Rule for the calls: active = growth percent below 10; inactive = the rest.

In the case of `Nc1ccc(C2c3ccccc3Oc3ccccc32)cc1`, the growth in the experiment on NCI-H23 lung is 99.1%; in the experiment with NCI-H322M lung, 99.8%; in the experiment on HOP-62 NSCLC it was 91.8%; in the experiment with NCI-H460 lung, 108%; with HOP-92 NSCLC, 93.4%; with NCI-H522 lung, 89.4%. Further, the growth was 97.7% in the experiment with A549/ATCC NSCLC; 105% with 786-0 renal; 105% in the experiment with COLO 205 colon; 106% in the experiment on DU-145 prostate; 82.3% in the experiment on K-562 leukemia; 106% in the experiment with MALME-3M melanoma. Moreover, the growth with MDA-MB-231 breast was 104%; with SF-268 CNS it was 102%; with SF-295 CNS, 89%; with SF-539 CNS it was 111%; in the experiment on UACC-257 melanoma it was 102%; in the experiment with M14 melanoma, 107%. Besides, the growth in the experiment with HCT-15 colon was 99.2%.
As for `CCN1CCN(C(=S)SCC(=O)Nc2nc3ccc(C)cc3s2)CC1`, the growth was 99.2% with NCI-H23 lung; 103% with NCI-H322M lung; 99.7% with HOP-62 NSCLC; 113% in the experiment on NCI-H460 lung; 92.5% with HOP-92 NSCLC; 29.1% with NCI-H522 lung. Besides, the growth with A549/ATCC NSCLC was 103%; in the experiment with 786-0 renal, 118%; with COLO 205 colon, 103%; in the experiment with DU-145 prostate it was 113%; with K-562 leukemia, 104%; in the experiment with MALME-3M melanoma, 105%. For the same compound, the growth in the experiment on MDA-MB-231 breast is 104%; in the experiment on RXF 393 renal, 108%; in the experiment with SF-268 CNS, 107%; in the experiment on SF-295 CNS, 106%; in the experiment with SF-539 CNS, 117%; in the experiment on UACC-257 melanoma, 116%. For the same compound, the growth was 124% in the experiment with M14 melanoma and 103% in the experiment on HCT-15 colon.
Take `CCOC(=O)c1cc2c(n1Cc1cc(OC)c(OC)c(OC)c1)-c1oncc1CCC2`: the growth is 21.5% in the experiment on NCI-H23 lung; 50.7% in the experiment with NCI-H322M lung; 39.8% with HOP-62 NSCLC; 5.74% (active) in the experiment on NCI-H460 lung; 129% in the experiment with HOP-92 NSCLC; 5.14% (active) in the experiment on NCI-H522 lung. Further, the growth was 26.7% with A549/ATCC NSCLC; 39.5% in the experiment on 786-0 renal; -39.9% (active) with COLO 205 colon; 13% with DU-145 prostate; 6.98% (active) with K-562 leukemia; 43.9% with MALME-3M melanoma. For the same compound, the growth with MDA-MB-231 breast was 12.3%; with RXF 393 renal, 26.9%; in the experiment on SF-268 CNS, 46.1%; with SF-539 CNS, -7.45% (active); with UACC-257 melanoma, 70.7%; in the experiment with M14 melanoma, 18%. For the same compound, the growth in the experiment on HCT-15 colon was 16.9%.
`Nc1nc(Nc2cccc(F)c2)nc2ccccc12`: the growth in the experiment on NCI-H23 lung is 38.7%; in the experiment with NCI-H322M lung, 47.2%; in the experiment on HOP-62 NSCLC, 65.7%; in the experiment with NCI-H460 lung, 31.6%; in the experiment with HOP-92 NSCLC, -2.46% (active); in the experiment on NCI-H522 lung, 51.5%. Also, the growth is 46.3% with A549/ATCC NSCLC; 46.5% in the experiment on 786-0 renal; -54.1% (active) in the experiment on COLO 205 colon; 67.9% with DU-145 prostate; 6.62% (active) in the experiment with K-562 leukemia; 57.2% with MALME-3M melanoma. The growth with MDA-MB-231 breast is 43.7%; in the experiment with RXF 393 renal it was 42%; with SF-268 CNS, 77.3%; in the experiment on SF-539 CNS, 54.3%; in the experiment with UACC-257 melanoma it was 12%; in the experiment on M14 melanoma it was 22.9%. Also, in the experiment on HCT-15 colon, the growth is 33.4%.
As to `Cc1cc(Nc2ccc(OCc3ccccc3)cc2)nc2cc(O)ccc12`, the growth in the experiment with NCI-H23 lung was 55%; with NCI-H322M lung, 76.2%; in the experiment on HOP-62 NSCLC, 57.7%; in the experiment on NCI-H460 lung, 47.2%; in the experiment on HOP-92 NSCLC, 15.8%; with NCI-H522 lung it was 53.2%. The growth with A549/ATCC NSCLC is 66.6%; in the experiment on 786-0 renal, 72.2%; in the experiment with COLO 205 colon it was 21.9%; with DU-145 prostate, 86.4%; in the experiment on K-562 leukemia, 5.02% (active); in the experiment on MALME-3M melanoma, 43.6%. Besides, the growth with MDA-MB-231 breast is 37.7%; with RXF 393 renal, 93.7%; with SF-268 CNS it was 79.8%; in the experiment on SF-539 CNS it was 97.5%; in the experiment with UACC-257 melanoma, 43.7%; in the experiment on M14 melanoma, 40.4%. Further, the growth with HCT-15 colon is 16.9%.
For the compound `CCCCCCc1cc2cc(-c3nc4ccccc4[nH]3)c(=Nc3ccccc3C)oc2cc1O`, the growth with NCI-H23 lung is 50.4%; in the experiment on NCI-H322M lung it was 62.8%; in the experiment with HOP-62 NSCLC, 58%; in the experiment on NCI-H460 lung, 44.8%; in the experiment with HOP-92 NSCLC, 13.3%; in the experiment with NCI-H522 lung, 14.3%. Moreover, the growth is 49.9% in the experiment on A549/ATCC NSCLC; 46.8% in the experiment with 786-0 renal; -94.3% (active) in the experiment on COLO 205 colon; 67.4% with DU-145 prostate; 7.87% (active) in the experiment on K-562 leukemia; -29.3% (active) in the experiment on MALME-3M melanoma. Also, the growth is 41.6% in the experiment with MDA-MB-231 breast; 28.5% with RXF 393 renal; 65.5% in the experiment on SF-268 CNS; 75.3% in the experiment on SF-539 CNS; 4.39% (active) in the experiment with UACC-257 melanoma; 9.12% (active) in the experiment with M14 melanoma. For the same compound, the growth with HCT-15 colon was 31.2%.
Take `CCOC(=O)c1cnc2ccc(Cl)cc2c1NCCCN(C)C`: the growth in the experiment on NCI-H23 lung was 22%; in the experiment on NCI-H322M lung, 10.4%; in the experiment with HOP-62 NSCLC it was 8.63% (active); in the experiment with NCI-H460 lung, 1.86% (active); with HOP-92 NSCLC it was 41.1%; with NCI-H522 lung, -17.5% (active). Moreover, the growth with A549/ATCC NSCLC is 4.15% (active); in the experiment with 786-0 renal it was 8.14% (active); in the experiment on COLO 205 colon it was 31.4%; with DU-145 prostate, 19.2%; in the experiment on K-562 leukemia, 1.51% (active); with MALME-3M melanoma, -6.52% (active). The growth in the experiment on MDA-MB-231 breast is 15.8%; in the experiment with RXF 393 renal, -3.24% (active); in the experiment with SF-268 CNS it was 1.81% (active); in the experiment with SF-539 CNS, -12.7% (active); with UACC-257 melanoma, -3.99% (active); in the experiment with M14 melanoma, 2.88% (active). The growth in the experiment with HCT-15 colon is 26.2%.
